# Laboratory results from paper PMC7862700, “An all-to-all approach to the identification of sequence-specific readers for epigenetic DNA modifications on cytosine”.
# Legend:
# Experiment in all cases: DAPPL (digital affinity profiling via proximity ligation, sequencing); 10 mM Tris-HCl pH 7.5, 50 mM NaCl, 1 mM DTT, 4% glycerol, room temperature, 30 min; GST-TFs on glutathione beads, 16-mer random dsDNA library, 0.1% formaldehyde crosslink after washing; high values mean tight binding
# FLI1 = biological target: T1, FLI1 (Homo sapiens, UniProt Q01543 1-452); settings: protein: recombinant; tags: N-terminal GST; dsDNA, one strand shown
# T1 sequence: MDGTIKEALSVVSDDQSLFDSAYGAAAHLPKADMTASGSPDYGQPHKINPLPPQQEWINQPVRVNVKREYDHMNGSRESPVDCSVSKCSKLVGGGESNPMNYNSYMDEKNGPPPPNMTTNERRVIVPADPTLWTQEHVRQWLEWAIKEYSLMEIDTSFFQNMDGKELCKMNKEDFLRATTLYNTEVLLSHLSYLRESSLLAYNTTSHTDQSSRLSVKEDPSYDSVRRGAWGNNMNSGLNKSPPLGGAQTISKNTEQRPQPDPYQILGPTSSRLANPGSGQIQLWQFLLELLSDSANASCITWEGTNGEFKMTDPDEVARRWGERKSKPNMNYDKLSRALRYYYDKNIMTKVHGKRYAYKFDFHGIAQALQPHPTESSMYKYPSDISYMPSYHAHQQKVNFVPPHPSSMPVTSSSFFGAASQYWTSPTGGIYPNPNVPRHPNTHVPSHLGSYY
# In short: (§1)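 Pools were built from human transcription factors expressed in yeast as GST fusions, captured on glutathione beads and DNA-barcoded, along with a tag-only sample. Incubation with 200 nmole of a 16-mer random double-stranded DNA library lasted 30 min at room temperature in Tris/NaCl/DTT/glycerol buffer, and was followed by washing, 0.1% formaldehyde crosslinking, proximity ligation, PCR amplification and Illumina NextSeq500 sequencing. Binding signal is the quotient of each hexamer's read frequency for a factor and its frequency for the tag-only sample.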
# ELK1 = biological target: T2, ELK1 (Homo sapiens, UniProt P19419 1-428); settings: protein: recombinant; tags: N-terminal GST; dsDNA, one strand shown
# T2 sequence: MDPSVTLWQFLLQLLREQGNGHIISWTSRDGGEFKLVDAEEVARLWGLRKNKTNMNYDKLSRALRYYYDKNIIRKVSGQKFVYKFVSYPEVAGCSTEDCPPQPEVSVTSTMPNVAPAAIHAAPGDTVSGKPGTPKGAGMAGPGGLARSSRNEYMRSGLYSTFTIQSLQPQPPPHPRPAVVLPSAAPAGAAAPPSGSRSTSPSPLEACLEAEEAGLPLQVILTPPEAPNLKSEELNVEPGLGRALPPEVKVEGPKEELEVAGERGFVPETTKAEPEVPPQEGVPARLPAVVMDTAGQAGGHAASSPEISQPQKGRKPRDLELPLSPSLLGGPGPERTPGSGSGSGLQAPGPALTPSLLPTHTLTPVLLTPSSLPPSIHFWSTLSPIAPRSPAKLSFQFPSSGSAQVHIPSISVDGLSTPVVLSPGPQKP
# In short: as §1
# GABPA = biological target: T3, GABPA (Homo sapiens, UniProt Q06546 1-454); settings: protein: recombinant; tags: N-terminal GST; dsDNA, one strand shown
# T3 sequence: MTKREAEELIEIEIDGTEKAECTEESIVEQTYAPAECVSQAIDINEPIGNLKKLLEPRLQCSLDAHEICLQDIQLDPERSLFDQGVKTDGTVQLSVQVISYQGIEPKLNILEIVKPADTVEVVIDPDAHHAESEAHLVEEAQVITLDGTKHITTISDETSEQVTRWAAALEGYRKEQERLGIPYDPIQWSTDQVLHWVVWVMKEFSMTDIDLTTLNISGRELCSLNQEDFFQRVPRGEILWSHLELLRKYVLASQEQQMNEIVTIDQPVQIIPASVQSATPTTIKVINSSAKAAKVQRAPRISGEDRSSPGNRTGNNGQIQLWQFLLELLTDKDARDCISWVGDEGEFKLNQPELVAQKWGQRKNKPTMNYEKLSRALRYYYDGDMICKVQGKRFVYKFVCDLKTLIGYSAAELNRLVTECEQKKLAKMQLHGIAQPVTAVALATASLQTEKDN
# In short: as §1
# ERG = biological target: T4, ERG (Homo sapiens, UniProt P11308 1-479); settings: protein: recombinant; tags: N-terminal GST; dsDNA, one strand shown
# T4 sequence: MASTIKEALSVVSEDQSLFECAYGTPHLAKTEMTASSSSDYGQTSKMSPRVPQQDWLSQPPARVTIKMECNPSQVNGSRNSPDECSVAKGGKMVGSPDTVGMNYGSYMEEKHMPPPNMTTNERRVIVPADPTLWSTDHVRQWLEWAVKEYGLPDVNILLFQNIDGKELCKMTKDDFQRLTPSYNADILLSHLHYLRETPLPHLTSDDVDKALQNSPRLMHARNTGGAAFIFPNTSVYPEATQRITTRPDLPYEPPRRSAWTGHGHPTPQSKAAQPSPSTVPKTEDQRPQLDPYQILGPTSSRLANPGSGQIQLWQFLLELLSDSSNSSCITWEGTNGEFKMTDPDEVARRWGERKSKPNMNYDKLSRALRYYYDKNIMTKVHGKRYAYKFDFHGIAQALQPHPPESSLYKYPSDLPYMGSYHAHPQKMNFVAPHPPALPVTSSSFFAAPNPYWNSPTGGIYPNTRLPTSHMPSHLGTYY
# In short: as §1
# ELF1 = ELF1 (Homo sapiens, UniProt P32519 1-619); settings: protein: recombinant; tags: N-terminal GST; dsDNA, one strand shown
# Chain of ELF1 (P32519 whole entry): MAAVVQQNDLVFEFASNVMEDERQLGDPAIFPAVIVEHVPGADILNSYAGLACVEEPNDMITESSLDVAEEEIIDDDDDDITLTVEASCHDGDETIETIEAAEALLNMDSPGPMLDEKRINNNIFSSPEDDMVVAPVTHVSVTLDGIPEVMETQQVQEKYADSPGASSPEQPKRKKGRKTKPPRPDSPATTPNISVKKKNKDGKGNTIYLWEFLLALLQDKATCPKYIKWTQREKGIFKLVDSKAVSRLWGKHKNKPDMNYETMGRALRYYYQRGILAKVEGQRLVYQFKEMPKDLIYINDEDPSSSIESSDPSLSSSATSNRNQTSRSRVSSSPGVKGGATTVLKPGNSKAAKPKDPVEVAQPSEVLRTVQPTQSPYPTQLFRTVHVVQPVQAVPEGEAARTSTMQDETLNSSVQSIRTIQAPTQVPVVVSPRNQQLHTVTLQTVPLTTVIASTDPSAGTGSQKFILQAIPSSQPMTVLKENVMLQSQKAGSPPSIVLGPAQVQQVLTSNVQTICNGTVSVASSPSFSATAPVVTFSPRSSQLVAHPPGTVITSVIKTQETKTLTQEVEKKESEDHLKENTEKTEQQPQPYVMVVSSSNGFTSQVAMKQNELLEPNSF
# In short: as §1
# EHF = biological target: T5, EHF (Homo sapiens, UniProt Q9NZC4 1-300); settings: protein: recombinant; tags: N-terminal GST; dsDNA, one strand shown
# T5 sequence: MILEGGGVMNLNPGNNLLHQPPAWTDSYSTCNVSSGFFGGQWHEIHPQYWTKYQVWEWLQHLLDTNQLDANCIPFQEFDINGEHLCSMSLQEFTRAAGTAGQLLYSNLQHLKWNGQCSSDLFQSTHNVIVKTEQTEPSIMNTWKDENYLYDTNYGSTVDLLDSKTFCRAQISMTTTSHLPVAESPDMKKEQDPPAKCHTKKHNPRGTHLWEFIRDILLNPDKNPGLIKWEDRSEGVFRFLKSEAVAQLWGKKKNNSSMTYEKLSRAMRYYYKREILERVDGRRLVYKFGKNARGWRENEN
# In short: as §1
# SPI1 = SPI1 (Homo sapiens, UniProt P17947 1-270); settings: protein: recombinant; tags: N-terminal GST; dsDNA, one strand shown
# In short: as §1
# SPIB = SPIB (Homo sapiens, UniProt Q01892 1-262); settings: protein: recombinant; tags: N-terminal GST; dsDNA, one strand shown
# Chain of SPIB (Q01892 whole entry): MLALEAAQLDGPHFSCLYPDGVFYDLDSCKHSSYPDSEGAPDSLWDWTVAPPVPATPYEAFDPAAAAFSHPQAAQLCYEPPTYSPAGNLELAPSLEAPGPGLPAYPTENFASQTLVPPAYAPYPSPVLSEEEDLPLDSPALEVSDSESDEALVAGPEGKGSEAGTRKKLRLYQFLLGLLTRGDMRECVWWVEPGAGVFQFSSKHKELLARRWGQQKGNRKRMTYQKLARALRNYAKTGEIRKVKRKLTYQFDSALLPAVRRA
# In short: as §1
# ELK3 = biological target: T6, ELK3 (Homo sapiens, UniProt P41970 1-407); settings: protein: recombinant; tags: N-terminal GST; dsDNA, one strand shown
# T6 sequence: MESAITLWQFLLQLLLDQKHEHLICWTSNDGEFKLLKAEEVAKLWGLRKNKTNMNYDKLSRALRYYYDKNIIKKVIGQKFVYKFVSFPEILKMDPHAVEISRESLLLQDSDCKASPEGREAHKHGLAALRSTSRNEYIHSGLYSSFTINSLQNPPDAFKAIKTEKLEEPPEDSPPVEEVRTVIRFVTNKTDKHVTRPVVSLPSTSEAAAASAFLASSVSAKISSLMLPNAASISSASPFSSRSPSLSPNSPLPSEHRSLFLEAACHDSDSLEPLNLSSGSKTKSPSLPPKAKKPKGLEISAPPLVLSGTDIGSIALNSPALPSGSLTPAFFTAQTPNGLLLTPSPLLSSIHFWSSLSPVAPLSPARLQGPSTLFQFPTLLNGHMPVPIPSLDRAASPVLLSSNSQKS
# In short: as §1
# FEV = biological target: T7, FEV (Homo sapiens, UniProt Q99581 1-238); settings: protein: recombinant; tags: N-terminal GST; dsDNA, one strand shown
# T7 sequence: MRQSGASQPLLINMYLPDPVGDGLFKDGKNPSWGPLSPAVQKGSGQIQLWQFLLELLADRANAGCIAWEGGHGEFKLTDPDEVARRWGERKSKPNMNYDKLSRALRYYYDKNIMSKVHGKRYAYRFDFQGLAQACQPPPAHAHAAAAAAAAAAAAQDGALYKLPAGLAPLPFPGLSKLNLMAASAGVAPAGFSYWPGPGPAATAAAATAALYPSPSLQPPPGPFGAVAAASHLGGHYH
# In short: as §1
# ETV5 = ETV5 (Homo sapiens, UniProt P41161 1-510); settings: protein: recombinant; tags: N-terminal GST; dsDNA, one strand shown
# Chain of ETV5 (P41161 whole entry): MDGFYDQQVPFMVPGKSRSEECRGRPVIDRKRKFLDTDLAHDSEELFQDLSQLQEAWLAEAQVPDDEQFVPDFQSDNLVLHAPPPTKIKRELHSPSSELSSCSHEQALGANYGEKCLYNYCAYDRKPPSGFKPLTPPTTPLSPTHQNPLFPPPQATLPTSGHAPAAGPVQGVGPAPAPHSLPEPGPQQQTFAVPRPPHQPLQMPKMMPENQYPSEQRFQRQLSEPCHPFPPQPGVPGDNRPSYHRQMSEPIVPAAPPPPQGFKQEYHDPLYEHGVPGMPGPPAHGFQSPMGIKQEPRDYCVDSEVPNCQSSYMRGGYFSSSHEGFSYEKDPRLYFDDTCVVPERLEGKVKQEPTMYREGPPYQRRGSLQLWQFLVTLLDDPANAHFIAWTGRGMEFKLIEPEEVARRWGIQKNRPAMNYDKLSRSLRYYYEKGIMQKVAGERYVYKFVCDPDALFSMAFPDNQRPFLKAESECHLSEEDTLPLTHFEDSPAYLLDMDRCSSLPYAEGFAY
# In short: as §1
# HSF1 = HSF1 (Homo sapiens, UniProt Q00613 1-529); settings: protein: recombinant; tags: N-terminal GST; chain copies: 3; dsDNA, one strand shown
# Chain of HSF1 (Q00613 whole entry): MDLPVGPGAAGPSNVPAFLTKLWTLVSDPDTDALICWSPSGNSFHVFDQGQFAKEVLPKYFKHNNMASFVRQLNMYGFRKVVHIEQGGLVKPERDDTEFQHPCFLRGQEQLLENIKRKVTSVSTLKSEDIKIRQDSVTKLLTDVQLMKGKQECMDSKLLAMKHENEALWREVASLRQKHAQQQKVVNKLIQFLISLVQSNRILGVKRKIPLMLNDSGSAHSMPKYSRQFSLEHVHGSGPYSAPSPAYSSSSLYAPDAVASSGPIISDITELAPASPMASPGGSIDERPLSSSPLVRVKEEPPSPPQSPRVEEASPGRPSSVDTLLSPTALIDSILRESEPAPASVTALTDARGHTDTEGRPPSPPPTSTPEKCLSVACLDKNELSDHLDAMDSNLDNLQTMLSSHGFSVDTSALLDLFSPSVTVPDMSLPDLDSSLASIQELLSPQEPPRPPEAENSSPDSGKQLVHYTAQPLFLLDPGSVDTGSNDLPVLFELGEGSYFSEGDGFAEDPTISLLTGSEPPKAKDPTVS
# In short: as §1
# SPIC = biological target: T8, SPIC (Homo sapiens, UniProt Q8N5J4 1-248); settings: protein: recombinant; tags: N-terminal GST; dsDNA, one strand shown
# T8 sequence: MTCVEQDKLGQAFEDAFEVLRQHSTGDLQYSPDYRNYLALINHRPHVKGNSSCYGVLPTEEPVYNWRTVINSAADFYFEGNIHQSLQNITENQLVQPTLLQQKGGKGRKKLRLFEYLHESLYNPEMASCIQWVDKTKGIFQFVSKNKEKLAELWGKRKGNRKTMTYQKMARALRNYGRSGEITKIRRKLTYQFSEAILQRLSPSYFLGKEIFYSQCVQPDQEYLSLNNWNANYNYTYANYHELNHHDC
# In short: as §1
# ELF4 = ELF4 (Homo sapiens, UniProt Q99607 1-663); settings: protein: recombinant; tags: N-terminal GST; dsDNA, one strand shown
# Chain of ELF4 (Q99607 whole entry): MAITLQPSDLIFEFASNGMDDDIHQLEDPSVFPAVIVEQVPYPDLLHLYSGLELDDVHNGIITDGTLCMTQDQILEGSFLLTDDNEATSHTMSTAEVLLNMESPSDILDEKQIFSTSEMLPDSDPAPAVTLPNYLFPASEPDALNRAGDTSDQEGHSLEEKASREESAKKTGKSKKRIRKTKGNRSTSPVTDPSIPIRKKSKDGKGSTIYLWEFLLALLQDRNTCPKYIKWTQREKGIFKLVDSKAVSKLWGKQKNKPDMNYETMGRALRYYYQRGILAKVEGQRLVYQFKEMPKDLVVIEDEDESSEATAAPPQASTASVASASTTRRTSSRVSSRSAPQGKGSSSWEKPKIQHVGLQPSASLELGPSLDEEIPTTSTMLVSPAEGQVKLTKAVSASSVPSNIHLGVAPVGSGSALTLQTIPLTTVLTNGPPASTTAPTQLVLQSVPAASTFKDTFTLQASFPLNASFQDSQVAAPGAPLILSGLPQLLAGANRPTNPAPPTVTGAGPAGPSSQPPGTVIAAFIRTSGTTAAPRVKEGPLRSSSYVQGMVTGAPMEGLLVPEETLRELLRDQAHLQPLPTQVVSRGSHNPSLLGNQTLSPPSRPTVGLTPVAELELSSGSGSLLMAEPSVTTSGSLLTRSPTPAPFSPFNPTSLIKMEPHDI
# In short: as §1
# ELK4 = biological target: T9, ELK4 (Homo sapiens, UniProt P28324-2 1-405); settings: protein: recombinant; tags: N-terminal GST; dsDNA, one strand shown
# T9 sequence: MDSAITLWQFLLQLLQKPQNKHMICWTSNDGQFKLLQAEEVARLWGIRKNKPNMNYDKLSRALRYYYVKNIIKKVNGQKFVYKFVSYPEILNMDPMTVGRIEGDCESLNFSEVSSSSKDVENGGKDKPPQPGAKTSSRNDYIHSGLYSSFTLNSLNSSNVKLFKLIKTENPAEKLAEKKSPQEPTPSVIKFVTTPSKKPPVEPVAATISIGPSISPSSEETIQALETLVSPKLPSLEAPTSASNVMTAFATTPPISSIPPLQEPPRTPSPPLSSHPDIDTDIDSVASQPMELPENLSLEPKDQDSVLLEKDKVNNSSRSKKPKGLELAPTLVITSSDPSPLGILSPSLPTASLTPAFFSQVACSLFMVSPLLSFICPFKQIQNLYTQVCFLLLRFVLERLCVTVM
# In short: as §1
# ETV2 = biological target: T10, ETV2 (Homo sapiens, UniProt O00321 1-342); settings: protein: recombinant; tags: N-terminal GST; dsDNA, one strand shown
# T10 sequence: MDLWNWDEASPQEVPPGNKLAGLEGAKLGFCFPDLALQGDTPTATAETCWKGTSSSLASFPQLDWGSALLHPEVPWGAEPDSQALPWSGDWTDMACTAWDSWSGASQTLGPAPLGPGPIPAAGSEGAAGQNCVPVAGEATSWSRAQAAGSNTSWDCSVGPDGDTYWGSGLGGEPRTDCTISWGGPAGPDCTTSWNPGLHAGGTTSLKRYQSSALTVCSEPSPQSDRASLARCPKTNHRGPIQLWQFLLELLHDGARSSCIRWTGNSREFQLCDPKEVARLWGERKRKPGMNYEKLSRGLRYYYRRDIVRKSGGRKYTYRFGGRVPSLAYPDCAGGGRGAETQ
# In short: as §1
# ELF3 = biological target: T11, ELF3 (Homo sapiens, UniProt P78545 1-371); settings: protein: recombinant; tags: N-terminal GST; dsDNA, one strand shown
# T11 sequence: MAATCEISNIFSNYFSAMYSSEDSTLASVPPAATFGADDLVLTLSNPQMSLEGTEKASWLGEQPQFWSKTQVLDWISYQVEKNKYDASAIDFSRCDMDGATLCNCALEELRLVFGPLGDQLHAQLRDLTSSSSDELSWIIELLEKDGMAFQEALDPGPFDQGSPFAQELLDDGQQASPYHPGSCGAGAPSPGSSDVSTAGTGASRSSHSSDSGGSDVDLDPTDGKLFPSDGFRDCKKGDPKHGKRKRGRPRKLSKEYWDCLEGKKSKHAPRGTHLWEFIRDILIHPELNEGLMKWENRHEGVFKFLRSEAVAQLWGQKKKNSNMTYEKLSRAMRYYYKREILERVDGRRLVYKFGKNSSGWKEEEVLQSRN
# In short: as §1
# CRX = CRX (Homo sapiens, UniProt O43186 1-299); settings: protein: recombinant; tags: N-terminal GST; dsDNA, one strand shown
# Chain of CRX (O43186 whole entry): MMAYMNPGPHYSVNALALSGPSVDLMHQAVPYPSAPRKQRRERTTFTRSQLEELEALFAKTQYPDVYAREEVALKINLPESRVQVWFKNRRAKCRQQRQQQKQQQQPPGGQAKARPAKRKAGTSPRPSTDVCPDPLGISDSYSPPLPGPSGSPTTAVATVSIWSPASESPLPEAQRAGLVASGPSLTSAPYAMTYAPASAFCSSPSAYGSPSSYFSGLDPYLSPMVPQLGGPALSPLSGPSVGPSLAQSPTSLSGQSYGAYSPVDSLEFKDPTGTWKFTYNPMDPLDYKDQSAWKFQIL
# In short: as §1
# ETV1 = ETV1 (Homo sapiens, UniProt P50549 1-477); settings: protein: recombinant; tags: N-terminal GST; dsDNA, one strand shown
# Chain of ETV1 (P50549 whole entry): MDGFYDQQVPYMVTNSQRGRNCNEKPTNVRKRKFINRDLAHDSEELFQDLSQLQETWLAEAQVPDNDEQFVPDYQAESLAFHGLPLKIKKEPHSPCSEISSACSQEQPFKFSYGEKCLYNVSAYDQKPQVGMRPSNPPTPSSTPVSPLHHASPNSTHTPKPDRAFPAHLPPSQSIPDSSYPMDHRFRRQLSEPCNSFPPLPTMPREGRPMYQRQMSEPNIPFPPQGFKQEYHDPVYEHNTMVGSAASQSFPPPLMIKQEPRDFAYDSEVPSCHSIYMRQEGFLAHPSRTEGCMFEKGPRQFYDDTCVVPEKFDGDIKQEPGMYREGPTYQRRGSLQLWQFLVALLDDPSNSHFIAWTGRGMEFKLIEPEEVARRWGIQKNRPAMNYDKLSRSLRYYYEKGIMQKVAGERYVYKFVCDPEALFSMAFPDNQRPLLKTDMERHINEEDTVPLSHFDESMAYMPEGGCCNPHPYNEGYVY
# In short: as §1
sequence,measurement,setting,value
CTGGTA,binding signal,FLI1,"1.3 fold enrichment (6-mer frequency, TF over GST control)"
same,binding signal,ELK1,"1.34 fold enrichment (6-mer frequency, TF over GST control)"
same,binding signal,GABPA,"1.29 fold enrichment (6-mer frequency, TF over GST control)"
same,binding signal,ERG,"1.4 fold enrichment (6-mer frequency, TF over GST control)"
same,binding signal,ELF1,"1.38 fold enrichment (6-mer frequency, TF over GST control)"
same,binding signal,EHF,"1.4 fold enrichment (6-mer frequency, TF over GST control)"
same,binding signal,SPI1,"1.33 fold enrichment (6-mer frequency, TF over GST control)"
same,binding signal,SPIB,"1.4 fold enrichment (6-mer frequency, TF over GST control)"
same,binding signal,ELK3,"1.35 fold enrichment (6-mer frequency, TF over GST control)"
same,binding signal,FEV,"1.23 fold enrichment (6-mer frequency, TF over GST control)"
same,binding signal,ETV5,"1.25 fold enrichment (6-mer frequency, TF over GST control)"
same,binding signal,HSF1,"1.75 fold enrichment (6-mer frequency, TF over GST control)"
same,binding signal,SPIC,"1.28 fold enrichment (6-mer frequency, TF over GST control)"
same,binding signal,ELF4,"1.4 fold enrichment (6-mer frequency, TF over GST control)"
same,binding signal,ELK4,"1.29 fold enrichment (6-mer frequency, TF over GST control)"
same,binding signal,ETV2,"1.41 fold enrichment (6-mer frequency, TF over GST control)"
same,binding signal,ELF3,"1.2 fold enrichment (6-mer frequency, TF over GST control)"
same,binding signal,CRX,"1.38 fold enrichment (6-mer frequency, TF over GST control)"
same,binding signal,ETV1,"1.24 fold enrichment (6-mer frequency, TF over GST control)"
